Results as given in PubChem BioAssay (NCI).
The panel holds about 83,000 compounds, 20% with a hit somewhere; the sample as a whole holds those more often.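 Results are percent growth after 48 hours of single-concentration exposure. 100 means growth as in untreated cells, lower positive values show inhibition; negative values down to -100 show cell death.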 A number with no mark means an inactive call. Active and inactive are the calls of the source. Rule for the calls: active = growth percent below 10; inactive = the rest.

Tested on: U251 CNS
Test: NCI-60 one-dose screen, 48 h (100 = growth as untreated, 0 = no growth, -100 = all killed)
Conditions: 10 µM unless noted

First: CCN(CC)c1nc(SCC(=O)Nc2nc3ccc(C)cc3s2)nc(-c2ccccc2)c1C#N
Second: Cc1cccc(NC(=O)CSc2nc3ccccc3[nH]2)c1
The growth of the first is lower: 87.6% for the first, 101% for the second.

First: CCN1CCN(c2cc(C)nc(NCc3cc(Nc4ccnc5cc(Cl)ccc45)ccc3F)n2)CC1
Second: Cc1cc(Cl)nc(NCc2cc(Nc3ccnc4cc(Cl)ccc34)ccc2F)n1
The growth of the first is higher: 59.8% for the first, 48.9% for the second.

First: NC(=N\N=C/c1cccc([N+](=O)[O-])c1)/C(N)=N\N=C/c1cccc([N+](=O)[O-])c1
Second: COc1cc(/C=C/C(=O)c2cccc(-n3cc(-c4ccccc4)[nH]c3=O)c2)ccc1O
The growth of the first is higher: 76.6% for the first, 16.6% for the second.

First: COc1ccc(-c2csc(C3=C(O)CN(C(C)C)C3=N)n2)cc1OC
Second: COc1ccc(C2=NN(C(=O)c3cc(OC)c(OC)c(OC)c3)C(c3ccc(Cl)cc3)C2)cc1OC (centres undefined)
The growth of the first is higher: 98.3% for the first, 24% for the second.

Going from COc1ccc(-c2ccc3c(c2)sc2nc(-c4ccc(F)cc4)cn23)cc1 to NS(=O)(=O)c1ccc(-n2nc(C(=O)N/N=C\c3ccc(F)cc3)cc2-c2ccc(Cl)cc2)cc1, the growth rises from 83.3% to 93.3%.

First: Cc1ccc(S(=O)(=O)NCC[C@@H]2C[C@H]2c2cc3ccccc3s2)cc1
Second: Cc1ccc2c(c1)Sc1c(ccc3ccccc13)N2
The growth of the first is higher: 98.6% for the first, 45.3% for the second.

Compared with C[n+]1cc2cc(C(N)=O)[nH]c3c(=N)c(Cl)c(N)c1c23, N#Cc1c(-c2cccc(Cl)c2)cc(-c2cccc(F)c2)[nH]c1=O is higher in growth: 62.2% for the first, 86.7% for the second.

First: CCN(CC)CCCNc1ccc(Nc2ccc(OC)cc2)cc1
Second: COc1ccc(N=C(c2ccccc2)C2C(=O)c3ccccc3C2=O)cc1
The growth of the first is lower: 79.8% for the first, 81.8% for the second.

Going from O=C1C=C[C@]2(C[C@@H](c3cccc(C(F)(F)F)c3)O[C@@H](c3cccc(C(F)(F)F)c3)O2)O1 to COc1ccc2c(c1)CCCN2c1c2ccccc2nc2ccccc12, the growth falls from 28.6% to 14.1%.

Going from COc1ccc(NC(=O)CSc2nnc(-c3cc(-c4ccc(S(N)(=O)=O)cc4)nc4ccccc34)n2-c2ccccc2)cc1 to O=c1c2c3c(sc2n2c(-c4cn(-c5ccccc5)nc4-c4ccc(Cl)cc4)nnc2n1Cc1ccccc1)CCCC3, the growth rises from 85.5% to 98.2%.

Compared with COc1ccc(-c2nc3ccc4[nH]ncc4c3c3c2CCCC3)cc1B(O)O, O=c1[nH]ccc2nc(N3CCC(O)CC3)nc(Nc3ccc(N4CCOCC4)cc3)c12 is higher in growth: 78% for the first, 88.2% for the second.

First: O=C(/C=C/c1c(Cl)nc2sccn12)c1nccs1
Second: Cc1c(O)cc(-c2cnc(N/N=C\c3ccc(Cl)cc3)s2)c(O)c1C
The growth of the first is higher: 91.6% for the first, 89.9% for the second.

Going from CCCCCS(=O)(=O)Nc1ccc(C(=O)O)cc1 to O=C(CSc1nnc(-c2ccc(NC(=O)c3cccnc3)cc2)o1)N[C@@H](Cc1ccc(O)cc1)C(=O)O, the growth rises from 92.8% to 103%.

First: N#CC1=C(c2ccc(Br)cc2)NC(SCC(=O)c2ccc(Br)cc2)NC1=O (centres undefined)
Second: CC(C)(C)C(CCc1ccc(Cl)cc1)N1CCN(C2CCCCC2)CC1 (centres undefined)
The growth of the first is higher: 108% for the first, 38.1% for the second.

With Cn1cc(-c2csc(-c3cccc(F)c3)n2)c2cccnc21 the growth was -36.4% [100 µM] (active).
For CSc1n(Cc2ccc3ccccc3c2)c(C)c[n+]1Cc1ccc2ccccc2c1, the growth was 2.53% (active).
Cc1nc2c(c(N3CCCc4ccccc43)n1)CCC2 was tested, and the growth was 7.57% (active).
CC/C=C\C[C@H](O)C/C=C1/C(=O)C=C[C@@H]1C/C=C\CCCCO was tested, and the growth was -33% (active).
With CCN1CCN(c2nc(C)cc(NCc3cc(Nc4ccnc5cc(Cl)ccc45)ccc3F)n2)CC1 the growth was -27.2% (active).
With COc1ccc2[nH]c(O)c(/C=c3/cc4c(c(-c5ccc(F)c(OC)c5)n3)=Nc3ccccc3-4)c2c1 the growth was -70.1% (active).
With CN(C)CC1C(=O)O[C@H]2[C@H]1CC/C(COC(=O)c1cc3ccccc3[nH]1)=C\CC[C@@]1(C)O[C@@H]21 (some centres undefined) the growth was -60.9% (active).
In the case of CCCCCCCCCOc1c(OC)cc(C2CC(=O)Nc3c2c(C)nn3-c2nc3ccccc3[nH]2)cc1OC (centres undefined), the growth is reported as -51.6% (active).
With Cc1cc(NCc2cc(Nc3ccnc4cc(Cl)ccc34)ccc2F)nc(N2CCSCC2)n1 the growth was -71.4% (active).

Tested on: PC-3 prostate
Test: as above
Conditions: 10 µM unless noted

First: CCN(CC)c1nc(SCC(=O)Nc2nc3ccc(C)cc3s2)nc(-c2ccccc2)c1C#N
Second: Cc1cccc(NC(=O)CSc2nc3ccccc3[nH]2)c1
The growth of the first is lower: 67% for the first, 91% for the second.

First: CCN1CCN(c2cc(C)nc(NCc3cc(Nc4ccnc5cc(Cl)ccc45)ccc3F)n2)CC1
Second: CCN1CCN(c2nc(C)cc(NCc3cc(Nc4ccnc5cc(Cl)ccc45)ccc3F)n2)CC1
The growth of the first is higher: 57.6% for the first, 19.5% for the second.

Going from NC(=N\N=C/c1cccc([N+](=O)[O-])c1)/C(N)=N\N=C/c1cccc([N+](=O)[O-])c1 to COc1cc(/C=C/C(=O)c2cccc(-n3cc(-c4ccccc4)[nH]c3=O)c2)ccc1O, the growth falls from 72.2% to 61.3%.

First: COc1ccc(-c2csc(C3=C(O)CN(C(C)C)C3=N)n2)cc1OC
Second: COc1ccc(C2=NN(C(=O)c3cc(OC)c(OC)c(OC)c3)C(c3ccc(Cl)cc3)C2)cc1OC (centres undefined)
The growth of the first is higher: 35.3% for the first, 26.5% for the second.

Compared with COc1ccc(-c2ccc3c(c2)sc2nc(-c4ccc(F)cc4)cn23)cc1, NS(=O)(=O)c1ccc(-n2nc(C(=O)N/N=C\c3ccc(F)cc3)cc2-c2ccc(Cl)cc2)cc1 is higher in growth: 81.7% for the first, 81.9% for the second.

Going from Cc1ccc(S(=O)(=O)NCC[C@@H]2C[C@H]2c2cc3ccccc3s2)cc1 to Cc1ccc2c(c1)Sc1c(ccc3ccccc13)N2, the growth falls from 99.8% to 61%.

Compared with C[n+]1cc2cc(C(N)=O)[nH]c3c(=N)c(Cl)c(N)c1c23, N#Cc1c(-c2cccc(Cl)c2)cc(-c2cccc(F)c2)[nH]c1=O is higher in growth: 48.4% for the first, 85.3% for the second.

Going from CCN(CC)CCCNc1ccc(Nc2ccc(OC)cc2)cc1 to COc1ccc(N=C(c2ccccc2)C2C(=O)c3ccccc3C2=O)cc1, the growth falls from 55.3% to 32.3%.

Compared with Cc1nc2c(c(N3CCCc4ccccc43)n1)CCC2, COc1ccc2c(c1)CCCN2c1c2ccccc2nc2ccccc12 is higher in growth: 12.8% for the first, 15.9% for the second.

First: Cc1cc(Cl)nc(NCc2cc(Nc3ccnc4cc(Cl)ccc34)ccc2F)n1
Second: Cc1cc(NCc2cc(Nc3ccnc4cc(Cl)ccc34)ccc2F)nc(N2CCSCC2)n1
The growth of the first is higher: 52.7% for the first, 26.6% for the second.

Going from COc1ccc(NC(=O)CSc2nnc(-c3cc(-c4ccc(S(N)(=O)=O)cc4)nc4ccccc34)n2-c2ccccc2)cc1 to O=c1c2c3c(sc2n2c(-c4cn(-c5ccccc5)nc4-c4ccc(Cl)cc4)nnc2n1Cc1ccccc1)CCCC3, the growth rises from 65.9% to 95.3%.

Compared with COc1ccc(-c2nc3ccc4[nH]ncc4c3c3c2CCCC3)cc1B(O)O, COc1ccc2[nH]c(O)c(/C=c3/cc4c(c(-c5ccc(F)c(OC)c5)n3)=Nc3ccccc3-4)c2c1 is higher in growth: 57.6% for the first, 68.7% for the second.

First: O=C(/C=C/c1c(Cl)nc2sccn12)c1nccs1
Second: Cc1c(O)cc(-c2cnc(N/N=C\c3ccc(Cl)cc3)s2)c(O)c1C
The growth of the first is higher: 91.1% for the first, 66.4% for the second.

Compared with O=c1[nH]ccc2nc(N3CCC(O)CC3)nc(Nc3ccc(N4CCOCC4)cc3)c12, CC(C)(C)C(CCc1ccc(Cl)cc1)N1CCN(C2CCCCC2)CC1 (centres undefined) is lower in growth: 89.8% for the first, 27.7% for the second.

Going from CCCCCS(=O)(=O)Nc1ccc(C(=O)O)cc1 to O=C(CSc1nnc(-c2ccc(NC(=O)c3cccnc3)cc2)o1)N[C@@H](Cc1ccc(O)cc1)C(=O)O, the growth falls from 102% to 101%.

N#CC1=C(c2ccc(Br)cc2)NC(SCC(=O)c2ccc(Br)cc2)NC1=O (centres undefined) was tested, and the growth was 92.4%.

Cn1cc(-c2csc(-c3cccc(F)c3)n2)c2cccnc21 was tested, and the growth was -42% [100 µM] (active).
CSc1n(Cc2ccc3ccccc3c2)c(C)c[n+]1Cc1ccc2ccccc2c1 was tested, and the growth was 0.0083% (active).
O=C1C=C[C@]2(C[C@@H](c3cccc(C(F)(F)F)c3)O[C@@H](c3cccc(C(F)(F)F)c3)O2)O1 was tested, and the growth was 7.18% (active).
In the case of CC/C=C\C[C@H](O)C/C=C1/C(=O)C=C[C@@H]1C/C=C\CCCCO, the growth is reported as 0.486% (active).
CN(C)CC1C(=O)O[C@H]2[C@H]1CC/C(COC(=O)c1cc3ccccc3[nH]1)=C\CC[C@@]1(C)O[C@@H]21 (some centres undefined) was tested, and the growth was -23.7% (active).
For CCCCCCCCCOc1c(OC)cc(C2CC(=O)Nc3c2c(C)nn3-c2nc3ccccc3[nH]2)cc1OC (centres undefined), the growth was -3.05% (active).
